Screens as filed in PubChem.
Most compounds without a hit are left out; they make up all but 10% or so of the library.
NS1 inh – inhibitors of influenza NS1 protein function. Potency, µM (doses to about 46.1 µM), for the others: at the highest dose activity, positive = more growth. 270,000 tested, 0.4% active; calls by dose curve; further: actives are rising curves; nearly all actives have a fitted effect of over 50% in size
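S. cerevisiae expressing influenza A NS1, grown in glucose, washed, then diluted 1:100 into pH 6.0 -URA galactose medium with 23 nl compound. Growth recovery read as OD600; NS1-free strain serves as control.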
Pf growth 96h – P. falciparum growth inhibition at 96 hour, primary screen for plastid delayed-death inhibitors | P. falciparum luciferase reporter growth, 96 h | Potency, µM (top dose mostly 28.7 µM), for inactives: at the highest dose activity change, negative = inhibition, hits mostly inhibitors | 320,000 tested, 6.9% active | AID 504834; further: on the % scale 0 is the no-effect control and ±100 the full control effect
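Readout is luminescence from an integrated firefly luciferase in P. falciparum. Red cells, 2% hematocrit and 0.05% parasitemia final, were cultured with compound through two parasite generations (96 hours) at 37 C, 5% CO2.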
SARS PLpro yeast – SARS-CoV PLP inhibition in yeast. S. cerevisiae expressing SARS-CoV PLpro, growth rescue. Potency, µM (series often up to 32.9 µM), for the others: at the highest dose activity, positive = growth rescue, most hits filed as activators. 330,000 tested, 0.19% active. AID 485353; calls by dose curve; further: 0% is about no effect; nearly all actives have a fitted effect of over 55% in size
Pf growth 48h – inhibits P. falciparum growth in the first generation, 48 h. P. falciparum luciferase growth in erythrocytes, 48 h. Potency, µM (highest dose often 28.7 µM), for inactives: top-dose activity change, negative = inhibition, hits mostly inhibitors. 310,000 tested, 5.9% active. AID 504832; further: on the % scale 0 is the no-effect control and ±100 the full control effect
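Firefly luciferase activity from engineered P. falciparum reports growth; inhibitors lower the luminescent signal. Cultures contained 2% hematocrit erythrocytes at 0.1% final parasitemia.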
Starred values were filed as active, the others as inactive; ! = not active in a repeat; [ ] = remark or other dose. Unless noted, the call rests on the fitted dose curve; in most records, active means well fitted inhibition curve with a large enough effect; inconclusive means small, poorly fitted or top-dose-only effect, or another doubt; inactive means no such curve, though single readings can be large or run the other way. Potency means the concentration at half of the fitted maximal effect.

For CCn1cc(S(=O)(=O)NCCc2ccccc2OC)cn1 the results were NS1 inh 6%, Pf growth 96h -4%, SARS PLpro yeast 2% and Pf growth 48h 88%.
Screening O=C(c1cc(F)c(F)cc1Cl)N1CCN(c2ncccn2)CC1 returned NS1 inh 13%, Pf growth 96h 5.2µM*, SARS PLpro yeast 4% and Pf growth 48h -2%.
COc1ccccc1C(=O)NCCC(=O)Nc1ccncc1 was read as Pf growth 96h -2%, SARS PLpro yeast -6% and Pf growth 48h 6%.
For O=C(c1ccc(F)cc1F)N1CCCC(c2nc(-c3cccs3)no2)C1 (stereo not drawn) the results were NS1 inh -11%, Pf growth 96h -14%, SARS PLpro yeast 0% and Pf growth 48h 21%.
`Cc1ccc(Oc2ccc(Cl)cc2NC(=O)c2ccc(F)cc2F)cc1` gave NS1 inh 5%, Pf growth 96h 10µM*, SARS PLpro yeast -1% and Pf growth 48h 5.2µM*.
For CN1C2CCC1CC(OC(=O)c1c[nH]c3ccccc13)C2 (stereo not drawn) the results were NS1 inh -13%, Pf growth 96h inconclusive, SARS PLpro yeast 1% and Pf growth 48h 12µM*!.
COc1ccc(-c2cccc(C3CC=CC4C3C(=O)N(Cc3ccccc3)C4c3ccc(C(F)(F)F)cc3)c2)cc1 (stereo not drawn) was read as NS1 inh -5%, Pf growth 96h 7.4µM*, SARS PLpro yeast 2% and Pf growth 48h 6.6µM*.
`C=CCNC(=S)N1CCN(c2ccc([N+](=O)[O-])cc2)CC1` gave NS1 inh -2%, Pf growth 96h inconclusive, SARS PLpro yeast -5% and Pf growth 48h 1.7µM*.
Screening CCCn1cc(S(=O)(=O)CC(=O)Nc2ccc(OC)cc2OC)c2ccccc21 returned NS1 inh -18%, Pf growth 96h inconclusive, SARS PLpro yeast 8% and Pf growth 48h inconclusive.
O=C(Nc1ccc(S(=O)(=O)N2CCOCC2)cc1)c1ccccc1 was read as NS1 inh -3%, Pf growth 96h -14%, SARS PLpro yeast 1% and Pf growth 48h -17%.
Screening Cc1ccc(C(=O)/C=C/c2cn(CC(O)CN3CCOCC3)c3ccccc23)cc1 (stereo not drawn) returned NS1 inh 9%, Pf growth 96h 12µM*, SARS PLpro yeast -1% and Pf growth 48h inconclusive.
O=C(C1=C[C@@H](c2csc3ccccc23)C[C@@H](OCCCCO)O1)N1CCN(Cc2ccc3c(c2)OCO3)CC1 was read as NS1 inh -11%, Pf growth 96h 12µM*, SARS PLpro yeast -1% and Pf growth 48h inconclusive.
`O=C(NCCN1CCCC1)C1CC(=O)N(C2CCCCC2)C1` (stereo not drawn) gave NS1 inh inconclusive, Pf growth 96h 13µM*, SARS PLpro yeast -1% and Pf growth 48h 27%.
`COc1ccc(C(=O)NCCS(=O)(=O)N(C)C2CCCCC2)cc1` gave Pf growth 96h inconclusive, SARS PLpro yeast -2% and Pf growth 48h 1%.
For COc1ccc(C(C)(C)C)cc1NC(=O)CN1C(=O)C(=O)N(Cc2ccco2)C1=O the results were Pf growth 96h inconclusive, SARS PLpro yeast -7% and Pf growth 48h inconclusive.
Screening COc1ccc(C(=O)CSc2nnc(CNC(=O)c3ccco3)n2C)cc1 returned NS1 inh -2%, Pf growth 96h -24%, SARS PLpro yeast 1% and Pf growth 48h -18%.
Screening CC(C(=O)NCCc1ccc(F)cc1)N1CCN(Cc2ccccc2)CC1 (stereo not drawn) returned Pf growth 96h 5.2µM*, SARS PLpro yeast -1% and Pf growth 48h inconclusive.
CCN(CC)CCCCCC(=O)Nc1ccccc1C(=O)Nc1ccccc1 was read as NS1 inh -1%, Pf growth 96h 10µM*, SARS PLpro yeast 1% and Pf growth 48h 10%.
`CCc1ccc(CNC(=O)Cn2nc(-c3ccc(C)cc3)ccc2=O)cc1` gave Pf growth 96h 43%, SARS PLpro yeast 0% and Pf growth 48h 3%.
For O=C(O)CNC(=O)c1ccc(NC(=O)/C(=C/c2ccccc2)NC(=O)c2ccco2)cc1 the results were NS1 inh -3%, Pf growth 96h inconclusive, SARS PLpro yeast -3% and Pf growth 48h 39%.
CCOc1ccc(NC(=O)CSc2ncn[nH]2)cc1 was read as NS1 inh 16%, Pf growth 96h 12µM*, SARS PLpro yeast -9% and Pf growth 48h 24%.
`CC(C)=CC(O)C/C(C)=C/COc1ccc2ccc(=O)oc2c1` (stereo not drawn) gave NS1 inh 9%, Pf growth 96h -16%, SARS PLpro yeast -2% and Pf growth 48h -10%.
For CCCCOc1ccc(-c2c(C#N)c(N)nc(SCC(N)=O)c2C#N)cc1 the results were NS1 inh inconclusive, Pf growth 96h inconclusive, SARS PLpro yeast 12% and Pf growth 48h inconclusive.
COC(=O)CN1C(=S)N(c2ccc(OC)cc2)C(=O)C1CC(=O)Nc1ccc(F)cc1 (stereo not drawn) was read as Pf growth 96h 45%, SARS PLpro yeast 0% and Pf growth 48h -17%.
`CC(C)c1nc(N2CCN(C(=O)c3ccco3)CC2)c2c3c(sc2n1)CCCC3` gave NS1 inh -70%, Pf growth 96h 15%, SARS PLpro yeast -31% and Pf growth 48h 10µM*.
For O=C1CC(C(F)(F)F)=NN1 the results were NS1 inh -4%, Pf growth 96h inconclusive, SARS PLpro yeast 0% and Pf growth 48h 140%.
`COC(=O)c1cc(NC(=O)C2CCCN(S(=O)(=O)c3c(C)n[nH]c3C)C2)cc(C(=O)OC)c1` (stereo not drawn) gave Pf growth 96h 24%, SARS PLpro yeast 4% and Pf growth 48h inconclusive.
Screening C#CC[N+](C)(C)CCCCCCCCCCCC returned NS1 inh -36%, Pf growth 96h 0.37µM*, SARS PLpro yeast -53% and Pf growth 48h 1.5µM*.
For O=C(NCCc1cccs1)C1CC(c2cccc(F)c2)=NO1 (stereo not drawn) the results were NS1 inh -36%, Pf growth 96h 1.7µM*, SARS PLpro yeast -2% and Pf growth 48h inconclusive.
Screening O=C(O)C(NS(=O)(=O)c1ccc(F)cc1)c1ccccc1 (stereo not drawn) returned NS1 inh 0%, Pf growth 96h 19%, SARS PLpro yeast 0% and Pf growth 48h -2%.
Screening COCCn1c(-c2ccc(OC)cc2)cnc1SCC(=O)Nc1ccc(OC)cc1OC returned NS1 inh -22%, Pf growth 96h -2%, SARS PLpro yeast 0% and Pf growth 48h inconclusive.
CCOC(=O)c1c(C)nn(-c2ccc(NC(=O)c3cccs3)cc2)c1C was read as NS1 inh -17%, Pf growth 96h 3.3µM*, SARS PLpro yeast 1% and Pf growth 48h 15µM*.
`CC1CCN(C(=S)c2ccc(N(C)C)cc2)CC1` gave NS1 inh 0%, Pf growth 96h -4%[5.75 µM], SARS PLpro yeast 0% and Pf growth 48h 6%.
`Cc1cccc(/N=C/c2c(O)n(Cc3ccc4c(c3)OCO4)c(=O)c3ccccc23)n1` gave NS1 inh 1%, Pf growth 96h 18%, SARS PLpro yeast 2% and Pf growth 48h 1%.
`COCCN1C(=O)c2ccccc2C(C(=O)NCCCN2CCCC2)C1c1c[nH]c2ccccc12` (stereo not drawn) gave NS1 inh -11%, Pf growth 96h -14%, SARS PLpro yeast 6% and Pf growth 48h 13µM*.
